Assay [1] is described as follows: NCI Yeast Anticancer Drug Screen. Data for the rad50 strain (AID 155).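 Note: 0% = growth of vehicle-only cultures of the same strain.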 As to conditions: S. cerevisiae rad50 strain growth inhibition; at 50.0 µM; stronger effect = higher value. The gist of the method:
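Vehicle-treated cultures provide the reference for the growth inhibition reported for compound-exposed, repair-deficient yeast.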

Assay [2] in a line: NCI Yeast Anticancer Drug Screen. Data for the mec2-1 strain (AID 157). The conditions noted are these: S. cerevisiae mec2-1 strain, at 50.0 µM, stronger effect = higher value. The gist of the method: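 Cells of the genetically defined mec2-1 yeast strain are incubated with test compound. Inhibition of growth is calculated against vehicle-treated controls.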
Assay [3] in a line: NCI Yeast Anticancer Drug Screen. Data for the sgs1 mgt1 strain (AID 161).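 Note: 0% = growth of cultures given vehicle only.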 The conditions noted are these: S. cerevisiae sgs1 mgt1 strain, at 50.0 µM, stronger effect = higher value. The gist of the method: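 Read-out: growth inhibition vs vehicle controls. Cells: mutant yeast strain deficient in DNA damage repair.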
Assay [4] is described as follows: NCI Yeast Anticancer Drug Screen. Data for the cln2 rad14 strain (AID 165).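 Note: 0% = growth equal to vehicle treated cultures.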 As to conditions: S. cerevisiae cln2 rad14 strain, at 50.0 µM, stronger effect = higher value. The gist of the method: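 The screen exposed genetically defined yeast (cln2 rad14) to test compounds and scored growth inhibition relative to vehicle-treated controls.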
The nature of assay [5]: NCI Yeast Anticancer Drug Screen. Data for the bub3 strain (AID 167). As to conditions: S. cerevisiae bub3 mutant strain, at 50.0 µM, stronger effect = higher value. The gist of the method:
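Mutant yeast screening strain plus compound; vehicle-treated cultures serve as the 0% inhibition reference.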

Assay [6] in a line: NCI Yeast Anticancer Drug Screen. Data for the mlh1 rad18 strain (AID 175). As to conditions: S. cerevisiae mlh1 rad18 strain growth inhibition; at 50.0 µM; stronger effect = higher value. The method, boiled down: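 Compound-treated yeast growth, normalised to vehicle controls. Strain bears defined DNA repair mutations.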

Where “and” joins values, the source holds several entries; their conditions need not be identical. Equal entries are not always repeated. This is part of a sample that, as a whole, favours compounds with a hit. Of some 79,000 tested, about 15% had one in any assay. A number with no mark means an inactive call. Calls of active or inactive are those of the source. Cut-off read from the data, not from the text of the source: active = growth inhibition above about 70%; inactive = the rest.

On to `CNC(=S)P(c1ccccc1)c1ccccc1`, for which the growth inhibition in assay [1] is 9.4%; in assay [2] it was 15.2%; in assay [3], 7.1%; in assay [4], 22.4%; in assay [5], 13.4%; in assay [6], 10.4%.

Regarding `CCCNP(=S)(NCCC)NCCC`, the growth inhibition is 1% in assay [1]; -10.4% in assay [2]; 8.5% in assay [3]; -16.4% in assay [4]; 0% in assay [5]; 22% in assay [6].

For `CCCCCCCCCCCC[C@@H](O)[C@H]1CC[C@H]([C@H](O)CCCC[C@H](O)CCCCC[C@@H](O)CC2=C[C@H](C)OC2=O)O1`, the growth inhibition in assay [1] is 10%; in assay [2] it was -7.05%; in assay [3] it was -20.8%; in assay [4], -7.5%; in assay [5], -1.65%; in assay [6] it was -41.2%.

Consider `CO/N=C1\CC(C)N2C(=O)C(C(C)C)NC(=O)C(NC(=O)c3c4nc5c(C(=O)NC6C(=O)NC(C(C)C)C(=O)N7C(C)CC(O)C7C(=O)N(C)CC(=O)N(C)C(C(C)C)C(=O)OC6C)ccc(C)c5oc-4c(C)c(=O)c3N)C(CO)OC(=O)C(C)N(C)C(=O)CN(C)C(=O)C12` (configuration not stated), for which the growth inhibition in assay [1] is 23.1%; in assay [2], -18.8%; in assay [3] it was 9.35%; in assay [4], 20%; in assay [5], -3.9%; in assay [6], 8.45%.

On to `CC(=O)O`, for which the growth inhibition in assay [1] was 2.15%; in assay [2], -13%; in assay [3], 7.5%; in assay [4], 4.05%; in assay [5] it was 1.45%; in assay [6] it was 0.55%.

As for `CC(C)(Cl)[N+](=O)[O-]`, the growth inhibition was -3.35% in assay [1]; -13.3% in assay [2]; 6.65% in assay [3]; -1.7% in assay [4]; -5.45% in assay [5]; 16.6% in assay [6].

Regarding `CN(C)C(=O)Oc1c(Cl)cccc1Cl`, the growth inhibition in assay [1] was 28.4%; in assay [2], 24.4%; in assay [3] it was 5.65%; in assay [4], 10.5%; in assay [5], 36.8%; in assay [6], 14.1%.

For `CC(=O)C1(c2ccccc2)CCCN(C)CC1` (configuration not stated), the growth inhibition is -7.8% in assay [1]; -8.95% in assay [2]; 8.2% in assay [3]; 1.35% in assay [4]; 3.45% in assay [5]; -3.45% in assay [6].

Consider `CCN(CC)CCN(Cc1ccccc1)C(=O)C(O)(c1ccccc1)c1ccccc1`, for which the growth inhibition is -0.4% in assay [1]; -23.6% in assay [2]; -4.05% in assay [3]; -39.4% in assay [4]; -1.5% in assay [5]; -24.6% in assay [6].

Turning to `OCC(O)C(O)C(O)C1C[O][Sb][O]1` (configuration not stated), the growth inhibition in assay [1] is 0.85%; in assay [2], 3.6%; in assay [3], 7.85%; in assay [4] it was -11.2%; in assay [5], -2.85%; in assay [6] it was 8.2%.

`O=C1NN(c2ccccc2)C(=O)C1c1ccccc1` (configuration not stated): the growth inhibition in assay [1] is 24.2%; in assay [2] it was 28.8%; in assay [3], 17.4%; in assay [4], 9.75%; in assay [5], -5.9%; in assay [6], 41.5%.

In the case of `CCC1(c2ccccc2)C(=O)N(CCCl)C(=O)N(CCCl)C1=O`, the growth inhibition was 27.7% in assay [1]; 15.8% in assay [2]; 4.35% in assay [3]; -21.7% in assay [4]; 12.2% in assay [5]; 17.4% in assay [6].

Turning to `C#CCOC(=O)C=[N+]=[N-]`, the growth inhibition was -11.7% in assay [1]; -6.75% in assay [2]; -10.6% in assay [3]; 14.7% in assay [4]; 3.85% in assay [5]; -2.1% in assay [6].

For the molecule `CC(C)(C)c1cc(C#N)cc(Br)c1OP(=O)(Oc1c(Br)cc(C#N)cc1C(C)(C)C)c1ccccc1`, the growth inhibition in assay [1] was -9.6%; in assay [2] it was -7.5%; in assay [3], -28.8%; in assay [4], -3%; in assay [5], -24%; in assay [6], -17.6%.

As to `CC(C)OP(=O)(OC(C)C)C(C(F)(F)F)C(F)(F)F`, the growth inhibition in assay [1] was -3.65%; in assay [2], 9.65%; in assay [3], 19%; in assay [4], 45.9%; in assay [5] it was 10.6%; in assay [6] it was -23.1%.

With `CCOP(=O)(NCCc1ccccc1)OCC`, the growth inhibition in assay [1] was -36.6%; in assay [2], -37.4%; in assay [3], -7.3%; in assay [4] it was -3.9%; in assay [5], -33%; in assay [6], -12.4%.

For the molecule `O=C([O-])CC(=O)[O-].O=C([O-])CC(=O)[O-].[K+].[Pd+2]`, the growth inhibition in assay [1] was 14.2%; in assay [2], 19.1%; in assay [3], 28.2%; in assay [4], 26.6%; in assay [5], 11.5%; in assay [6], 16.2%.

Regarding `Cn1cccc1-c1cccnc1`, the growth inhibition was -23.8% and -4.7% in assay [1]; -34.6% and -4.95% in assay [2]; -4.8% and -7.45% in assay [3]; 10.7% and 0.7% in assay [4]; -19.3% and 0.05% in assay [5]; -12.7% and -9.15% in assay [6].

Regarding `Cc1ccc(NP(=S)(Nc2ccc(C)cc2C)Nc2ccc(C)cc2C)c(C)c1`, the growth inhibition in assay [1] is 18.3%; in assay [2], -1.6%; in assay [3], -3.1%; in assay [4] it was 17.9%; in assay [5], 2.7%; in assay [6], 9.55%.

With `CCOC(=O)C1(C#N)C(C#N)(C#N)C12CCCCC2` (configuration not stated) (tested in a mixture with another compound), the growth inhibition in assay [1] is 36.5%; in assay [2], 10.1%; in assay [3], 56%; in assay [4], 4.9%; in assay [5] it was 33.8%; in assay [6], 23.2%.

In the case of `C1CC[N-]CC1.CC(=N\O)/C(C)=N/O.CC(=N\O)/C(C)=N/O.[CH2-]Cl.[Co+2]`, the growth inhibition is 4.6% in assay [1]; 14.8% in assay [2]; 14.4% in assay [3]; -31.6% in assay [4]; 20.1% in assay [5]; 27.9% in assay [6].

On to `CC1(C)SC2C(NC(=O)Cc3ccccc3)C(=O)N2C1C(=O)O` (configuration not stated) (tested in a mixture with another compound), for which the growth inhibition in assay [1] is 2.2%; in assay [2], 0.85%; in assay [3], 13.5%; in assay [4], -2.3%; in assay [5] it was -12.3%; in assay [6], -11.7%.

Turning to `C/C=C(\CC)C1(CCC)C(=O)NC(=O)NC1=O`, the growth inhibition in assay [1] was 15.1% and 5.2%; in assay [2], 13.1% and 3%; in assay [3], 5.25% and 22.8%; in assay [4], 17.4% and -7%; in assay [5], 1.35% and -0.4%; in assay [6], 7.75% and -3.65%.

Turning to `[N-]=[N+]=NC1=C(N=[N+]=[N-])c2cccc3cccc(c23)C1=O`, the growth inhibition in assay [1] was 46.3%; in assay [2], 29.1%; in assay [3] it was 55.3%; in assay [4], 55.6%; in assay [5] it was 21.1%; in assay [6] it was 81.9% (active).

For the molecule `C1CC2OC2CC1C1CO1` (configuration not stated), the growth inhibition in assay [1] was -0.4%; in assay [2] it was -3%; in assay [3], 4.7%; in assay [4], -8.4%; in assay [5], -17.1%; in assay [6], -17.9%.

For `CN(C1CCCCC1)C1CCCCC1`, the growth inhibition in assay [1] was -7.75%; in assay [2] it was -2.05%; in assay [3], -6.65%; in assay [4] it was -9.85%; in assay [5] it was 6.6%; in assay [6] it was -8.3%.

As to `CCOC(=O)C[CH2][Sn]([Cl])([Cl])[Cl]`, the growth inhibition in assay [1] is 17.4%; in assay [2], 22.5%; in assay [3], 21.1%; in assay [4], 12.3%; in assay [5], 4.3%; in assay [6] it was 20.9%.

As to `CCOC(=O)C(CCc1ccc(N(CCCl)CCCl)cc1)(NC(C)=O)C(=O)OCC`, the growth inhibition was 1.5% in assay [1]; -32.6% in assay [2]; 8.65% in assay [3]; -4.35% in assay [4]; -16.8% in assay [5]; -39.9% in assay [6].

With `CC1C(C(=O)c2ccc(-c3ccccc3)cc2)N1C(C)(C)C` (configuration not stated), the growth inhibition was -10.4% in assay [1]; 10.2% in assay [2]; 7.75% in assay [3]; 23.4% in assay [4]; 1.15% in assay [5]; -11.8% in assay [6].

In the case of `O=C(NCCc1ccc([N+](=O)[O-])cc1)c1ccc(S(=O)(=O)F)cc1`, the growth inhibition in assay [1] is 1.9%; in assay [2], 12.7%; in assay [3] it was 6.5%; in assay [4], 3%; in assay [5] it was 19.4%; in assay [6], 8.05%.

With `O=C(O)C(F)(F)F.O=C(O)C(F)(F)F.O=C(O)C(F)(F)F.O=C(O)C(F)(F)F.[Rh].[Rh]`, the growth inhibition is 26.8% in assay [1]; 17.1% in assay [2]; 22.1% in assay [3]; 21.2% in assay [4]; 21.4% in assay [5]; 28% in assay [6].

Turning to `Fc1ccc(C2(N3CCC4(CC3)OCCO4)CCCCC2)cc1`, the growth inhibition is -8.05% in assay [1]; 9% in assay [2]; 14.1% in assay [3]; -15.5% in assay [4]; 0.1% in assay [5]; 5.6% in assay [6].

Turning to `Nc1ccc(C(=O)Nc2ccc([As](=O)(O)O)cc2)cc1`, the growth inhibition in assay [1] is 4.35%; in assay [2], 11.4%; in assay [3] it was 7.8%; in assay [4] it was -17.3%; in assay [5], 5.4%; in assay [6] it was 23.9%.

With `C[n+]1ccccc1-c1ccc[n+](CCCC[n+]2cccc(-c3cccc[n+]3C)c2)c1`, the growth inhibition in assay [1] was -8.5%; in assay [2], -1.8%; in assay [3] it was -7.5%; in assay [4], -25.6%; in assay [5], -8.65%; in assay [6], 20%.

`O=[N+]([O-])c1ccc(OCc2ccc(Cl)c(S(=O)(=O)F)c2)c(Cl)c1`: the growth inhibition is -18.1% in assay [1]; -8.3% in assay [2]; 29.8% in assay [3]; -24.4% in assay [4]; 20.7% in assay [5]; 24.1% in assay [6].

On to `O=C(O)c1ccccc1S`, for which the growth inhibition in assay [1] is 7.1% and 0.05%; in assay [2] it was -7.6% and -15.2%; in assay [3], 9.95% and -8.35%; in assay [4], 18.9% and -22.2%; in assay [5], -1.75% and 5.25%; in assay [6], 2.75% and 11.5%.

With `COc1ccc(C(C)N)cc1` (configuration not stated), the growth inhibition in assay [1] is -47.4%; in assay [2] it was -5.3%; in assay [3] it was -10.4%; in assay [4], -11.2%; in assay [5] it was -4.3%; in assay [6], -2.9%.

These data come from PubChem BioAssay (NCI).
